Measurements from PubChem BioAssay (NCATS).
Records with an inconclusive call do not appear. Active and inactive are the calls of the source. The call rests on the fitted dose curve; in most records, active means well fitted curve in the direction sought with a large enough effect; inconclusive means small, poorly fitted or top-dose-only effect, or another doubt; inactive means no such curve, though single readings can be large; an effect the other way counts as inactive or inconclusive.

Columns and labels:
[1] = test system: HEK293; test: Cytotoxic Profiling of Annotated Libraries Using Quantitative High-Throughput Screening (AID 1296008); conditions: Five cell lines viability, CellTiter-Glo ATP luminescence, 48-72 h; max response: hits give low values; further: nearly all actives have a fitted effect of over 60% in size
In short: (§1)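 Compounds were pin-transferred onto cells and incubated 48 or 72 hr at 37 degree Celsius, 95% humidity. CellTiter-Glo was added, plates sat 10 min at room temperature, then ATP-coupled luminescence was imaged as the viability read-out.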

[2] = test system: HaCat; test: as above; conditions: Five cell lines viability, CellTiter-Glo ATP luminescence, 48-72 h; max response: hits give low values
In short: as §1

[3] = test system: KB-3-1; test: as above; conditions: Five cell lines viability, CellTiter-Glo ATP luminescence, 48-72 h; max response: hits give low values
In short: as §1

[4] = test system: NIH3T3; test: as above; conditions: Five cell lines viability, CellTiter-Glo ATP luminescence, 48-72 h; max response: hits give low values
In short: as §1

[5] = test system: C33A; test: Primary qHTS to identify gynecologic anti-cancer compounds using libraries of approved drugs and bioactive compounds (AID 1345084); conditions: Gynecologic cancer cell panel viability, ATPlite luminescence, 48 h; series mostly up to 57.5 µM; further: nearly all actives have a fitted effect of over 55% in size
In short: (§2)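 Cytotoxicity screen measuring ATP content by luciferase luminescence. Each compound is applied at five concentrations for 48 h at 37 C with 5% CO2.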

[6] = test system: CAOV3; test: as above; conditions: Gynecologic cancer cell panel viability, ATPlite luminescence, 48 h; series mostly up to 57.5 µM
In short: as §2

[7] = test system: CASKI; test: as above; conditions: Gynecologic cancer cell panel viability, ATPlite luminescence, 48 h; series mostly up to 57.5 µM
In short: as §2

[8] = test system: Es-2; test: as above; conditions: Gynecologic cancer cell panel viability, ATPlite luminescence, 48 h; series mostly up to 57.5 µM
In short: as §2

[9] = test system: HeLa; test: as above; conditions: Gynecologic cancer cell panel viability, ATPlite luminescence, 48 h; series mostly up to 57.5 µM
In short: as §2

[10] = test system: Hek293T; test: as above; conditions: Gynecologic cancer cell panel viability, ATPlite luminescence, 48 h, control line for the selectivity index; series mostly up to 57.5 µM
In short: as §2

[11] = test system: JEG-3; test: as above; conditions: Gynecologic cancer cell panel viability, ATPlite luminescence, 48 h; series mostly up to 57.5 µM
In short: as §2
On the % scale 0 is the no-effect control and ±100 the full control effect.

Cc1cc(Nc2nc(NC(C)c3ncc(F)cn3)ncc2Cl)n[nH]1 (stereo not drawn)
inactive: max response [1] -3.92% | max response [2] 0.354% | outcome [3] | max response [4] -5.45% | Potency [5] | Potency [6] | Potency [7] | Potency [8] | Potency [9] | Potency [10] | Potency [11]

CC1COC2(OC3CC4C5CC(O[C@@H]6O[C@H](C)[C@@H](O[C@@H]7O[C@@H](C)[C@H](O)[C@@H](O)[C@H]7O)[C@H](O)[C@H]6O)C6CC(O)CCC6(C)C5CCC4(C)C3C2C)C(O)C1 (stereo partly drawn)
inactive: max response [1] 3.68% | max response [2] -23.5% | max response [3] 7.16% | max response [4] 4.8% | Potency [5] | Potency [6] | Potency [7] | Potency [8] | Potency [9] | Potency [10] | Potency [11]

C=C(C(=O)O)C1CCC2(C)CCC(O)C(C)(O)C2C1 (stereo not drawn)
inactive: max response [1] -0.305% | max response [2] -8.51% | max response [3] 1.37% | max response [4] -18.2% | Potency [5] | Potency [6] | Potency [7] | Potency [8] | Potency [9] | Potency [10] | Potency [11]

C=CC(C)(C)c1[nH]c2ccccc2c1C[C@@H]1NC(=O)[C@H](Cc2c[nH]c3ccccc23)NC1=O
inactive: max response [1] -1.95% | max response [2] -3.54% | max response [3] 3.66% | max response [4] 0.0013% | Potency [5] | Potency [6] | Potency [7] | Potency [8] | Potency [9] | Potency [10] | Potency [11]

COC(=O)C1=CO[C@@H](O[C@@H]2O[C@H](CO)[C@@H](O)[C@H](O)[C@H]2O)[C@H]2[C@@H]1CC(OC)O[C@@H]2C (stereo partly drawn)
inactive: max response [1] 4.51% | max response [2] -16.4% | max response [3] 3.52% | max response [4] -1.67% | Potency [5] | Potency [6] | Potency [7] | Potency [8] | Potency [9] | Potency [10] | Potency [11]

CC(=O)OC1C[C@@]2(C)[C@@H](CC[C@@H](C)[C@]23Cc2c(O)cc4c(c2O3)CNC4=O)C(C)(C)[C@@H]1O (stereo partly drawn)
inactive: max response [1] 1.75% | max response [2] 4.03% | outcome [3] | max response [4] 1.15% | Potency [5] | Potency [6] | Potency [7] | Potency [8] | Potency [9] | Potency [10] | Potency [11]

c1ccc(-c2ncc(CN3CCN(c4ncccn4)CC3)[nH]2)cc1
inactive: max response [1] 0.625% | max response [2] 0.273% | max response [3] -2.29% | max response [4] -1.52% | Potency [5] | Potency [6] | Potency [7] | Potency [8] | Potency [9] | Potency [10] | Potency [11]

OC[C@H]1O[C@@H](O[C@H]2[C@H](OCCc3ccccc3)O[C@H](CO)[C@@H](O)[C@@H]2O)[C@H](O)[C@@H](O)[C@@H]1O
inactive: max response [1] -0.444% | max response [2] -12% | max response [3] 5.74% | max response [4] -1.68% | Potency [5] | Potency [6] | Potency [7] | Potency [8] | Potency [9] | Potency [10] | Potency [11]

CC1=CC(=O)C(=C(C)C)CC2C1CCC2(C)O (stereo not drawn)
inactive: max response [1] 4.65% | max response [2] -1.27% | max response [3] 8.27% | max response [4] -2.64% | Potency [5] | Potency [6] | Potency [7] | Potency [8] | Potency [9] | Potency [10] | Potency [11]

CC1=CC(=O)CC(C)(C)C1/C=C/C(C)O[C@@H]1O[C@H](CO)[C@@H](O)[C@H](O)[C@H]1O[C@@H]1OC[C@](O)(CO)[C@H]1O (stereo partly drawn)
inactive: max response [1] 1.02% | max response [2] 4.57% | max response [3] 2.75% | max response [4] 3.26% | Potency [5] | Potency [6] | Potency [7] | Potency [8] | Potency [9] | Potency [10] | Potency [11]

OC/C=C/c1ccc(O[C@@H]2O[C@H](CO)[C@@H](O)[C@H](O)[C@H]2O)cc1
inactive: max response [1] -1.19% | max response [2] 4.35% | max response [3] 3.13% | max response [4] -0.785% | Potency [5] | Potency [6] | Potency [7] | Potency [8] | Potency [9] | Potency [10] | Potency [11]

Cc1cc(C(=O)N2CCCCc3ccccc32)ccc1CNC(=O)N1CCC[C@H]1C(=O)N(C)C
inactive: max response [1] -0.739% | max response [2] -11% | max response [3] 4.93% | max response [4] 3.28% | Potency [5] | Potency [6] | Potency [7] | Potency [8] | Potency [9] | Potency [10] | Potency [11]

CC1(O)CCCC2(C)C1CCC13CC(CO)C(CCC12)C3 (stereo not drawn)
inactive: max response [1] -21.4% | max response [2] 2.13% | outcome [3] | max response [4] -0.27% | Potency [5] | Potency [6] | Potency [7] | Potency [8] | Potency [9] | Potency [10] | Potency [11]

C/C1=C\CC[C@H](C)CCO[C@@H]2O[C@H](CO[C@@H]3OC[C@](O)(COC1=O)[C@H]3O)[C@@H](O)[C@H](O)[C@H]2O
inactive: max response [1] -0.349% | max response [2] -11.3% | outcome [3] | max response [4] -5.92% | Potency [5] | Potency [6] | Potency [7] | Potency [8] | Potency [9] | Potency [10] | Potency [11]

C[C@@H]1O[C@@H](O[C@H]2[C@H](O)[C@@H](C(=O)O)O[C@@H](O[C@H]3CC[C@@]4(C)C(CC[C@]5(C)C4CC=C4C6CC(C)(C)CC[C@]6(C(=O)O)CC[C@]45C)C3(C)C)[C@@H]2O[C@@H]2OC[C@@H](O)[C@H](O)[C@H]2O)[C@H](O)[C@H](O)[C@H]1O (stereo partly drawn)
inactive: max response [1] -0.663% | max response [2] -12.7% | max response [3] 9.7% | max response [4] 0.526% | activity change, negative = cytotoxicity [5] 12.7% [at 11.6 µM] | activity change, negative = cytotoxicity [6] -1.86% [at 11.6 µM] | activity change, negative = cytotoxicity [7] -0.197% [at 11.6 µM] | activity change, negative = cytotoxicity [8] -1.84% [at 11.6 µM] | activity change, negative = cytotoxicity [9] 10.5% [at 11.6 µM] | activity change, negative = cytotoxicity [10] 5.25% [at 11.6 µM] | activity change, negative = cytotoxicity [11] 3.19% [at 11.6 µM]

CC(C)C1=CC2C(CC[C@]2(C)O)[C@](C)(O)CC1 (stereo partly drawn)
inactive: max response [1] -1.9% | max response [2] 2.33% | outcome [3] | max response [4] 2.57% | Potency [5] | Potency [6] | Potency [7] | Potency [8] | Potency [9] | Potency [10] | Potency [11]

C=C(C)C1Cc2cc(C(=O)OC3OC(CO)C(O)C(O)C3O)ccc2O1 (stereo not drawn)
inactive: max response [1] -15% | max response [2] -9.03% | max response [3] 0.614% | max response [4] -5.26% | Potency [5] | Potency [6] | Potency [7] | Potency [8] | Potency [9] | Potency [10] | Potency [11]

C=C1CCC2C(C)(C(=O)O)CCCC2(C)C1CC/C(=C\CO)CO (stereo not drawn)
inactive: max response [1] 2.54% | max response [2] -8.15% | max response [3] 8.33% | max response [4] 3.98% | Potency [5] | Potency [6] | Potency [7] | Potency [8] | Potency [9] | Potency [10] | Potency [11]

CC/C=C\CC1C(=O)C=CC1(CCCCCCCC(=O)O)OC(C)=O (stereo not drawn)
inactive: max response [1] 2.73% | max response [2] 3.46% | outcome [3] | max response [4] 4.26% | Potency [5] | Potency [6] | Potency [7] | Potency [8] | Potency [9] | Potency [10] | Potency [11]

O=C(Nc1ccn[nH]1)c1c(F)cccc1F
inactive: max response [1] 4.81% | max response [2] -3.04% | outcome [3] | max response [4] 3.6% | Potency [5] | Potency [6] | Potency [7] | Potency [8] | Potency [9] | Potency [10] | Potency [11]

CCCOC(c1cc2nccc(C(=O)O)c2[nH]1)c1ccccc1Cl (stereo not drawn)
inactive: max response [1] -12.6% | max response [2] -2.87% | outcome [3] | max response [4] 4.32% | Potency [5] | Potency [6] | Potency [7] | Potency [8] | Potency [9] | Potency [10] | Potency [11]

CC(C)=CCC/C(C)=C/CO[C@@H]1O[C@H](CO)[C@@H](OC(=O)/C=C/c2ccc(O)cc2)[C@H](O[C@@H]2O[C@@H](C)[C@H](O)[C@@H](O)[C@H]2O)[C@H]1O
inactive: max response [1] 1.83% | max response [2] -28.8% | outcome [3] | max response [4] -7.03% | Potency [5] | Potency [6] | Potency [7] | Potency [8] | Potency [9] | Potency [10] | Potency [11]

COc1ccc(/C=C/C(=O)O[C@@H]2[C@@H](O)[C@@H](O)[C@H](O[C@@H]3C=C(CO)[C@H]4[C@H](O[C@@H]5O[C@H](CO)[C@@H](O)[C@H](O)[C@H]5O)OC=C[C@H]43)O[C@H]2C)cc1O
inactive: max response [1] -69.5% | max response [2] -15% | max response [3] -14.4% | max response [4] -43% | Potency [5] | Potency [6] | Potency [7] | Potency [8] | Potency [9] | Potency [10] | Potency [11]
